PMC7862700, “An all-to-all approach to the identification of sequence-specific readers for epigenetic DNA modifications on cytosine”

Columns and labels:
Test in all cases: DAPPL (digital affinity profiling via proximity ligation, sequencing); 10 mM Tris-HCl pH 7.5, 50 mM NaCl, 1 mM DTT, 4% glycerol, room temperature, 30 min; GST-TFs on glutathione beads, 16-mer random dsDNA library, 0.1% formaldehyde crosslink after washing; high values mean tight binding
Settings in all cases: protein: recombinant; tags: N-terminal GST; dsDNA, one strand shown
FLI1 = target: T1, FLI1 (Homo sapiens, UniProt Q01543 1-452)
T1 sequence: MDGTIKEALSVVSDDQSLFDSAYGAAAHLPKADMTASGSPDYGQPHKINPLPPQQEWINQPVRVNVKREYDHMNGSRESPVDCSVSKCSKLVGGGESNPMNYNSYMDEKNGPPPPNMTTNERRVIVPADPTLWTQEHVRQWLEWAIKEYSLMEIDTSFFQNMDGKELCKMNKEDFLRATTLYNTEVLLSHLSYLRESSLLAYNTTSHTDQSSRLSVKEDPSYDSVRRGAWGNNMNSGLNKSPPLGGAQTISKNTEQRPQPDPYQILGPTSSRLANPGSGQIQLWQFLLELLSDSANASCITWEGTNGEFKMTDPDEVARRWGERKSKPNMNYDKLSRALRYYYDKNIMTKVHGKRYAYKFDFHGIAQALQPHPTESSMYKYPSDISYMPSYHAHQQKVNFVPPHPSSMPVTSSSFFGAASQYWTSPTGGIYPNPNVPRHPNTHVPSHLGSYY
Procedure, shortened: (§1)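 Human transcription factors were made in yeast as GST fusions, captured on glutathione beads and barcoded with DNA. With a tag-only sample included, the pool was incubated with 200 nmole of a random double-stranded 16-mer DNA library in Tris/NaCl/DTT/glycerol buffer at room temperature for 30 min, then crosslinked with 0.1% formaldehyde after washing, ligated by proximity, amplified and sequenced. For binding signal, each hexamer's read frequency for a factor is divided by its frequency for the tag-only sample.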

ELK1 = target: T2, ELK1 (Homo sapiens, UniProt P19419 1-428)
T2 sequence: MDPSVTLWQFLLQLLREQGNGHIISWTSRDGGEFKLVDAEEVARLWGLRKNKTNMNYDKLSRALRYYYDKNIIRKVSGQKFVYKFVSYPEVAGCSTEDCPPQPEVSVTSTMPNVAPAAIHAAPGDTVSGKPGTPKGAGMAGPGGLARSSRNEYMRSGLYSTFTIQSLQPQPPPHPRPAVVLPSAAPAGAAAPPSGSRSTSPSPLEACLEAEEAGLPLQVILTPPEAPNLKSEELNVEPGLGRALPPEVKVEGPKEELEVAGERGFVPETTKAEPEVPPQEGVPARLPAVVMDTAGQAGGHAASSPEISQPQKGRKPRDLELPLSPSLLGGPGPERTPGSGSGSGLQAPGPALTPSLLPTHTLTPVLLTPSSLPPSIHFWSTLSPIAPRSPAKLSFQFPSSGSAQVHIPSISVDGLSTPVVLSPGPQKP
Procedure, shortened: as §1

GABPA = target: T3, GABPA (Homo sapiens, UniProt Q06546 1-454)
T3 sequence: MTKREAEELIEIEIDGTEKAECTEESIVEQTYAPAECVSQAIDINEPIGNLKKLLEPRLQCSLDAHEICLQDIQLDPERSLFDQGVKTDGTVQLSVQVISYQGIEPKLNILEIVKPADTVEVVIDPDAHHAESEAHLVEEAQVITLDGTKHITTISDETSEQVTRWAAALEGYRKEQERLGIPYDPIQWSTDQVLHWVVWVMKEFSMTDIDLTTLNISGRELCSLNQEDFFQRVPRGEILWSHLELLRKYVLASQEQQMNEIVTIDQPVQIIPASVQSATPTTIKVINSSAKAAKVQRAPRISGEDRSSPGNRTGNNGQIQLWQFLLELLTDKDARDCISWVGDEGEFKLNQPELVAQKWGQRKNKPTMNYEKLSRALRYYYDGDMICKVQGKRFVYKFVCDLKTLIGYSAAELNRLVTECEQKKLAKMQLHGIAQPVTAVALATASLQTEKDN
Procedure, shortened: as §1

ELF1 = ELF1 (Homo sapiens, UniProt P32519 1-619)
Procedure, shortened: as §1

EHF = target: T4, EHF (Homo sapiens, UniProt Q9NZC4 1-300)
T4 sequence: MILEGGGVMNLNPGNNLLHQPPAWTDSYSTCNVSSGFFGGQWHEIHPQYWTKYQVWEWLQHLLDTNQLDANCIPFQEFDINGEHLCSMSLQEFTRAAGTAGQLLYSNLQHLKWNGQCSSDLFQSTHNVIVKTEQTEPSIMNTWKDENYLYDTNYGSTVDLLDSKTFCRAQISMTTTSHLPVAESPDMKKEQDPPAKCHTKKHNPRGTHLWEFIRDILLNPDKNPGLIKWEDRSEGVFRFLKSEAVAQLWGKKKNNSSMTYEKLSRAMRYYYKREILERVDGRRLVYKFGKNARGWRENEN
Procedure, shortened: as §1

SPIC = target: T5, SPIC (Homo sapiens, UniProt Q8N5J4 1-248)
T5 sequence: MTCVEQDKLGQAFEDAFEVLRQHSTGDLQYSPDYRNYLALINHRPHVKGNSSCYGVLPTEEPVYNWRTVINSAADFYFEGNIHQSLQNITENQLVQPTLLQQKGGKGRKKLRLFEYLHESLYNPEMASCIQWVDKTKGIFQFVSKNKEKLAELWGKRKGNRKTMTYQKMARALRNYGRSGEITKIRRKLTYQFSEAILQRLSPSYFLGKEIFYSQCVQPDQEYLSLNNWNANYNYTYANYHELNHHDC
Procedure, shortened: as §1

ELF4 = ELF4 (Homo sapiens, UniProt Q99607 1-663)
Procedure, shortened: as §1

ELK4 = target: T6, ELK4 (Homo sapiens, UniProt P28324-2 1-405)
T6 sequence: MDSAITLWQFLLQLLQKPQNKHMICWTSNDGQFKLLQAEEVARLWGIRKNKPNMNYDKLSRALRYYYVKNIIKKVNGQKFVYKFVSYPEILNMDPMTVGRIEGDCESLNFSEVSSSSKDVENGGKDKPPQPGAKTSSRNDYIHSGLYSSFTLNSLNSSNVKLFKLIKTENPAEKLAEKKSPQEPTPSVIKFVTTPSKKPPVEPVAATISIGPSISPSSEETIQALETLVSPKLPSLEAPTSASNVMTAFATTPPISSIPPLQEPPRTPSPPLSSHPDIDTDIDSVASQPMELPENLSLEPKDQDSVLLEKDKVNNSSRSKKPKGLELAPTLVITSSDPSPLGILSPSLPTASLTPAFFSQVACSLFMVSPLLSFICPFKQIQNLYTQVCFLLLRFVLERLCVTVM
Procedure, shortened: as §1

ETV2 = target: T7, ETV2 (Homo sapiens, UniProt O00321 1-342)
T7 sequence: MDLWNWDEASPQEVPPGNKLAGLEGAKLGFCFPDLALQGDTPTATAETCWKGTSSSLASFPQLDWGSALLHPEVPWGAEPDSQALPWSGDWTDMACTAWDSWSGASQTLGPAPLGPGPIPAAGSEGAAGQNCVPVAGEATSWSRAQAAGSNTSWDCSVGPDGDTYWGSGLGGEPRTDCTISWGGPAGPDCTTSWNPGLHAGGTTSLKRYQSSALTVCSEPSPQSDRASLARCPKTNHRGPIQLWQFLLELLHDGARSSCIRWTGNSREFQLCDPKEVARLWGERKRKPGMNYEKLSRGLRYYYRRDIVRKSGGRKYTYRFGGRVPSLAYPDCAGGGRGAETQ
Procedure, shortened: as §1

ELF3 = target: T8, ELF3 (Homo sapiens, UniProt P78545 1-371)
T8 sequence: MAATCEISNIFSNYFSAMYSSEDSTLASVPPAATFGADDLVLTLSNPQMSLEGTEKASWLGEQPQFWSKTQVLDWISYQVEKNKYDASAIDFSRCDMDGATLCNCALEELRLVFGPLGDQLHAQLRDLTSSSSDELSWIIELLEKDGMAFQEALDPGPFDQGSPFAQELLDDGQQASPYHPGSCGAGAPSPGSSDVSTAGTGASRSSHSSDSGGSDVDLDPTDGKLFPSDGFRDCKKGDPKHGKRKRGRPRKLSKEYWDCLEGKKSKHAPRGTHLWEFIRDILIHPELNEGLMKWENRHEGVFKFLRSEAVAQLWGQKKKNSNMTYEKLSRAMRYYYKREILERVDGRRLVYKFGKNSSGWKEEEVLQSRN
Procedure, shortened: as §1

ETV1 = ETV1 (Homo sapiens, UniProt P50549 1-477)
Procedure, shortened: as §1

ETS2 = target: T9, ETS2 (Homo sapiens, UniProt P15036 1-469)
T9 sequence: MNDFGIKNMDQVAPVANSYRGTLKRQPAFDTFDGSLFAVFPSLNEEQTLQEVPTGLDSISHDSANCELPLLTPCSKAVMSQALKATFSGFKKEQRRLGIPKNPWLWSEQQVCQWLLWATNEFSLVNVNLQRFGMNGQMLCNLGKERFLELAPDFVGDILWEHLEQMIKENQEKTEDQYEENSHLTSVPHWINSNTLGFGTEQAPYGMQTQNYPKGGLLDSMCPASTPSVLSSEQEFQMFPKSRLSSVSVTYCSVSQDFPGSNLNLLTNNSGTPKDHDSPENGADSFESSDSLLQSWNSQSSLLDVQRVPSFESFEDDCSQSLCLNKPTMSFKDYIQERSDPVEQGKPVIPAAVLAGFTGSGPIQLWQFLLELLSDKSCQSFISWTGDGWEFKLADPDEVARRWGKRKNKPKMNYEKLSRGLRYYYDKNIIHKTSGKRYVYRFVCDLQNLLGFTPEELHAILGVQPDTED
Procedure, shortened: as §1

ETV7 = target: T10, ETV7 (Homo sapiens, UniProt Q9Y603 1-341)
T10 sequence: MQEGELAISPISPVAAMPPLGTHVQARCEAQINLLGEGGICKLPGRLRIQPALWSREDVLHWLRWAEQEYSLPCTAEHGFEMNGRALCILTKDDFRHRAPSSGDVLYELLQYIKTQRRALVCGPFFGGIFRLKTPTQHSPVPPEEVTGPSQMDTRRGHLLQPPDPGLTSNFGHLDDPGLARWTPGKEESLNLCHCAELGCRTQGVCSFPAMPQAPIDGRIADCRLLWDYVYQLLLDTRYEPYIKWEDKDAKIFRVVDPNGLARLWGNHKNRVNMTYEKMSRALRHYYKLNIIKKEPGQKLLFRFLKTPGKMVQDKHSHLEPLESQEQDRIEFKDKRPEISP
Procedure, shortened: as §1

ETV3 = target: T11, ETV3 (Homo sapiens, UniProt P41162-2 1-143)
T11 sequence: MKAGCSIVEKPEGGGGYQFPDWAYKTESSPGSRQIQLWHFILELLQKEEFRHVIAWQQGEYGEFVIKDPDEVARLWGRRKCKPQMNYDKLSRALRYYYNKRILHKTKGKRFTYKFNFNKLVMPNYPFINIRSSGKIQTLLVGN
Procedure, shortened: as §1

Chain of ETV1 (P50549 whole entry): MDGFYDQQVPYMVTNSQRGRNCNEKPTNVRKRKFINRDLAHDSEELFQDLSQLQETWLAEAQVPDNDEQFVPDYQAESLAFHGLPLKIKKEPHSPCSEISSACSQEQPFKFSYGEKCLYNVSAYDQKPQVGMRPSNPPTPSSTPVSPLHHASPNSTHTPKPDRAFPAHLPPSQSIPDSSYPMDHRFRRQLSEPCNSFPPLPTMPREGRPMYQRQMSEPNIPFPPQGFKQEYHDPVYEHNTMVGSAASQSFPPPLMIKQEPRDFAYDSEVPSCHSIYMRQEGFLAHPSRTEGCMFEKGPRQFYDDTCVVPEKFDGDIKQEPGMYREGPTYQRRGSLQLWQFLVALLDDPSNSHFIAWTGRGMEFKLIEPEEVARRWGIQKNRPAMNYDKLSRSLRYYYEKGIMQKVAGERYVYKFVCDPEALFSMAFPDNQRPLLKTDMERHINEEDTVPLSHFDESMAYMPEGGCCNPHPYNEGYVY
Chain of ELF1 (P32519 whole entry): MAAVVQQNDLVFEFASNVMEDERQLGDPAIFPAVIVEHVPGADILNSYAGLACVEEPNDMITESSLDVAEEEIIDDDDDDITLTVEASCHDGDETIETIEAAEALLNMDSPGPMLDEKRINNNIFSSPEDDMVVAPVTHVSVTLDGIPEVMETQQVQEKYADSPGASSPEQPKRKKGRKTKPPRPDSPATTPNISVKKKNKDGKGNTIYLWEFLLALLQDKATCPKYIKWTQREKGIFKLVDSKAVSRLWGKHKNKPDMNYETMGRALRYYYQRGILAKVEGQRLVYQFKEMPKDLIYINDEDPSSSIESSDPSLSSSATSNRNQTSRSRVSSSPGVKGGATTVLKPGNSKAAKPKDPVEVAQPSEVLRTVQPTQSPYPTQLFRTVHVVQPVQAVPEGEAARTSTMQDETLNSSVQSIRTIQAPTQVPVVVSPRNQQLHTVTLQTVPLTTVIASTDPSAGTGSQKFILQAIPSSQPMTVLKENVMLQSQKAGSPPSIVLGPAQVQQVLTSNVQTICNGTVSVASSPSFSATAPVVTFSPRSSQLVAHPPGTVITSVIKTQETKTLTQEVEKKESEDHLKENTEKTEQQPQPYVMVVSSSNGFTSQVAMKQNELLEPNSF
Chain of ELF4 (Q99607 whole entry): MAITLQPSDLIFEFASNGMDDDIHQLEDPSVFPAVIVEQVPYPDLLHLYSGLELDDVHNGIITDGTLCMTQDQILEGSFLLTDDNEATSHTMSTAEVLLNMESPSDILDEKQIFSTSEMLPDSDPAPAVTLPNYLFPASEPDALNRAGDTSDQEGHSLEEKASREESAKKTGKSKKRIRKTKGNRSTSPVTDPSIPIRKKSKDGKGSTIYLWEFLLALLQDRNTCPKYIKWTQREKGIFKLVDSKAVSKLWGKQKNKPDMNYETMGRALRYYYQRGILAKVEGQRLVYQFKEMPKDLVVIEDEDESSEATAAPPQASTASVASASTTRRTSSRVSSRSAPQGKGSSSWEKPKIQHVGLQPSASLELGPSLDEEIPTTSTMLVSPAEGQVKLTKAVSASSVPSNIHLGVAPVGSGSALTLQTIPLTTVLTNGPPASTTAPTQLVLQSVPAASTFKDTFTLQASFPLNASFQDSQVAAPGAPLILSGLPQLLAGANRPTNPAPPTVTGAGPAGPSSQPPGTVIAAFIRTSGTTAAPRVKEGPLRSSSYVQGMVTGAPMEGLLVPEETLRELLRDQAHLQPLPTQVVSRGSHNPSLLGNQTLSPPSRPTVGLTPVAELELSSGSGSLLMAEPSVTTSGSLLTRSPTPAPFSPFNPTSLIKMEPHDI

AGCTGA was tested, and the binding signal (FLI1) was 1.02 fold enrichment (6-mer frequency, TF over GST control), the binding signal (ELK1) was 1.07 fold enrichment (6-mer frequency, TF over GST control) and the binding signal (GABPA) was 1.01 fold enrichment (6-mer frequency, TF over GST control). For the same sequence, the binding signal (ELF1) was 1.1 fold enrichment (6-mer frequency, TF over GST control), the binding signal (EHF) was 1.11 fold enrichment (6-mer frequency, TF over GST control) and the binding signal (SPIC) was 1.14 fold enrichment (6-mer frequency, TF over GST control). The binding signal (ELF4) was 1.01 fold enrichment (6-mer frequency, TF over GST control), the binding signal (ELK4) was 1.02 fold enrichment (6-mer frequency, TF over GST control) and the binding signal (ETV2) was 1.08 fold enrichment (6-mer frequency, TF over GST control). For the same sequence, the binding signal (ELF3) was 1.14 fold enrichment (6-mer frequency, TF over GST control), the binding signal (ETV1) was 1.08 fold enrichment (6-mer frequency, TF over GST control) and the binding signal (ETS2) was 1.04 fold enrichment (6-mer frequency, TF over GST control). For the same sequence, the binding signal (ETV7) was 1.09 fold enrichment (6-mer frequency, TF over GST control) and the binding signal (ETV3) was 1.05 fold enrichment (6-mer frequency, TF over GST control).
